The values below come from PubChem BioAssay.

Assay [1] can be described thus: antimalarial activity against Dd2 strain (AID 2302;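 active means growth inhibition above 50% at the single 2 µM test dose, taken to imply half-maximal potency below 2 µM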;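 further: 0% = DMSO untreated growth and 100% = chloroquine plus artemisinin killed control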). As to conditions: P. falciparum Dd2 in RBCs, LDH growth readout, 72 h; at 2 µM; hits give high values.
Assay [2] in a line: human hepatoma cell viability loss – ATP luminescence, cytotoxicity control for P. falciparum antimalarial project, primary screen (AID 2303;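 active means inhibition above 50%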;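 further: 0% = DMSO wells and 100% = digitonin-killed cells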). As to conditions: HepG2 viability, 24-48 h, at 10 µM, hits give high values.
Assay [3] concerns the target L-lactate dehydrogenase (Plasmodium falciparum (isolate CDC / Honduras)) (UniProt Q27743). Kind of assay: PfLDH activity inhibition – cell lysate, 3D7 strain, counter-screen for P. falciparum growth inhibition project (AID 2304).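 Further: 0% = vehicle and 100% = reference inhibitor.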 Conditions: P. falciparum 3D7 crude extract, LDH APAD/NBT absorbance; at 2 µM; hits give high values. In general terms: A counterscreen serves to expose hits that act by an unwanted route or on another target.

The nature of assay [4]: inhibition of 3D7 malaria parasite growth – strain 3D7 (AID 2306).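 Further: 0% = DMSO wells and 100% = chloroquine plus artemisinin control wells.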 As to conditions: P. falciparum 3D7 erythrocytic growth, LDH absorbance, 72 h; at 2 µM; hits give high values.
The target in assay [5] is Calcium-dependent protein kinase 1 (Plasmodium falciparum (isolate 3D7)) (UniProt P62344). The assay is described as follows: PfCDPK1 kinase inhibitors, biochemical, TCAMS library (AID 1159585; cut-off not given, nearly all actives have IC50 up to about 0.98 µM;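 further: inhibitors leave more ATP so luminescence rises with inhibition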). As to conditions: recombinant PfCDPK1, Kinase-Glo ATP depletion luminescence. (In general: Kinase-Glo reads ATP consumption through a luciferase reaction.)
The target of assay [6] is Plasmodium falciparum protein kinase 6 (PK6, PF3D7_1337100) (UniProt Q8IDW1). Kind of assay: PfPK6 kinase inhibitors, biochemical, TCAMS library (AID 1159586). Conditions: recombinant PfPK6, Kinase-Glo ATP depletion luminescence.
Assay [7] addresses Protein kinase 7 (PK7), Plasmodium falciparum 3D7 (PF3D7_0213400) (UniProt Q7YTF7). Kind of assay: inhibition of Plasmodium PK7 catalytic activity – biochemical, TCAMS antimalarial set, Kinase-Glo luminescence (AID 1159587). As to conditions: recombinant PfPK7, Kinase-Glo ATP depletion luminescence.
Assay [8] addresses Calcium-dependent protein kinase 4 (Plasmodium falciparum (isolate 3D7)) (UniProt Q8IBS5). Kind of assay: PfCDPK4 kinase inhibitors, biochemical, TCAMS library (AID 1159588; cut-off not given, nearly all actives have IC50 up to about 0.91 µM). As to conditions: recombinant PfCDPK4, Kinase-Glo ATP depletion luminescence.

Molecules are shown by their SMILES. Unmarked numbers belong to inactive results. For part of these data: Entries with a potency or affinity are not part of this list. Calls of active or inactive are those of the source. Unless noted, how the calls were made is not given here.

L-lactate dehydrogenase (Plasmodium falciparum (isolate CDC / Honduras)), sequence (Q27743 whole entry, looked up): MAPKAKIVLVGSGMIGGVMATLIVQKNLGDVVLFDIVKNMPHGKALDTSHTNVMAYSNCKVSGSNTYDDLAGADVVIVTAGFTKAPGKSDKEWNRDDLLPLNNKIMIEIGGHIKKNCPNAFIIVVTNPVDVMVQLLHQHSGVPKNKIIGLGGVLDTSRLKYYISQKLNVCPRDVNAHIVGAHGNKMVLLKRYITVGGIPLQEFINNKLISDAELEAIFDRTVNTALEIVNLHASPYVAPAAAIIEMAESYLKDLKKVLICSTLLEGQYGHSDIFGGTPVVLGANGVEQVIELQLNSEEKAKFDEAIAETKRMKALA
Calcium-dependent protein kinase 4 (Plasmodium falciparum (isolate 3D7)), sequence (Q8IBS5 whole entry, looked up): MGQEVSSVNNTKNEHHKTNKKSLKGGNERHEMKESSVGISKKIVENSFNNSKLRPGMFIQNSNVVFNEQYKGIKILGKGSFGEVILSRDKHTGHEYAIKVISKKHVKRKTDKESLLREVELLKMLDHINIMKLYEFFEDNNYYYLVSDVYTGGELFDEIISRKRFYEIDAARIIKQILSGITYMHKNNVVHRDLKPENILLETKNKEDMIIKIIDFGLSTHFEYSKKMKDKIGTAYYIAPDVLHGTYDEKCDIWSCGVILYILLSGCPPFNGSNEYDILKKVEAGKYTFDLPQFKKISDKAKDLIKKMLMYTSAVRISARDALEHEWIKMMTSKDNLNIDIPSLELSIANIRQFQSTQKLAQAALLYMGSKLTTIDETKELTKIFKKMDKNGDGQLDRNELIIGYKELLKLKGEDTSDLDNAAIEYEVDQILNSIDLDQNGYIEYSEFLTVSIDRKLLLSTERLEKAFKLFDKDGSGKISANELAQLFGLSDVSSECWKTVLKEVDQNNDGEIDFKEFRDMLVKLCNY
Plasmodium falciparum protein kinase 6 (PK6, PF3D7_1337100), sequence (Q8IDW1 1-305): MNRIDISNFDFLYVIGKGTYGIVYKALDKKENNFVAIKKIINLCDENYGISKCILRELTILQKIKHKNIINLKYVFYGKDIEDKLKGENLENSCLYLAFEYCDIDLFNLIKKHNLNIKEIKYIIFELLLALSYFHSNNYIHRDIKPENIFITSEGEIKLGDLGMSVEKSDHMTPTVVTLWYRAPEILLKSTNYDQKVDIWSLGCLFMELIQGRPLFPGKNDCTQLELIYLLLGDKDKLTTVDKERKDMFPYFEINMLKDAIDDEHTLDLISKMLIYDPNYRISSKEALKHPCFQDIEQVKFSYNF
Calcium-dependent protein kinase 1 (Plasmodium falciparum (isolate 3D7)), sequence (P62344 whole entry, looked up): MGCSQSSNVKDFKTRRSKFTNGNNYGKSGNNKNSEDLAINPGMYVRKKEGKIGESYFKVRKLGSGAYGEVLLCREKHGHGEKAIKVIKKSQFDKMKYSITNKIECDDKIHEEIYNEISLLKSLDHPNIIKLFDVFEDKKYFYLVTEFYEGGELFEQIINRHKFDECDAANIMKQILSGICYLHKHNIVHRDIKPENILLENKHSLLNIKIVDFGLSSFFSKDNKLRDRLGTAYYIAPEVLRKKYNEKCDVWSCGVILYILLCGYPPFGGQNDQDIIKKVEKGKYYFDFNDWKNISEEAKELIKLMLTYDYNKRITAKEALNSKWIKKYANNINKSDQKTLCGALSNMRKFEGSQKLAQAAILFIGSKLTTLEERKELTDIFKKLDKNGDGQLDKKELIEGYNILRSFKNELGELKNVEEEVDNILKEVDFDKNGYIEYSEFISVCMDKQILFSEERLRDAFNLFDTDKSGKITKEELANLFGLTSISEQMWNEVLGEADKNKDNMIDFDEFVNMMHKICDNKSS
Protein kinase 7 (PK7), Plasmodium falciparum 3D7 (PF3D7_0213400), sequence (Q7YTF7 1-343): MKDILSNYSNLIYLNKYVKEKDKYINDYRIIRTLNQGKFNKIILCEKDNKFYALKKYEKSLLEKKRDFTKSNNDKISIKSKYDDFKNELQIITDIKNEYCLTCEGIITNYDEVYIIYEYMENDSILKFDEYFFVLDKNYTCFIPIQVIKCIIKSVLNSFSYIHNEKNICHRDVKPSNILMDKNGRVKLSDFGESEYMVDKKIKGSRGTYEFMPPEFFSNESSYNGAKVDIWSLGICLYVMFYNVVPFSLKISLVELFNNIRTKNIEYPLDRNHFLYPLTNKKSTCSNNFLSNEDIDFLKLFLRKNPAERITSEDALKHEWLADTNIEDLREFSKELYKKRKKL

As for `COc1ccc(CNCC2CCC(CNCCc3ccccc3)CC2)cc1Cl` (stereo not drawn), the growth inhibition was 29% in assay [1] and 100% (active) in assay [4]. For the same compound, the values for the inhibition in assay [2] and in assay [3] were 23% and -2%, respectively. Further, the outcome in assay [5], in assay [6], in assay [7] and in assay [8] was inactive.

Take `CN(C)CCCN1CCN(C(=O)c2cccc(-c3noc(C(F)(F)F)n3)c2)CC1`: the results for the growth inhibition in assay [1] and in assay [4] were 60% (active) and 92% (active), respectively. The values for the inhibition in assay [2] and in assay [3] were -7% and -4%, respectively. Also, the outcome in assay [5], in assay [6], in assay [7] and in assay [8] was inactive.

`Fc1cc(Cl)ccc1Nc1ccnc2cc(I)ccc12`: the growth inhibition in assay [1] was 10%; in assay [4], 90% (active). For the same compound, the inhibition (in general, the change of the read-out against control, counted positive when it falls) in assay [2] was 11%; in assay [3], -1%. Also, the result in assay [5], in assay [6], in assay [7] and in assay [8] was inactive.

For the compound `Clc1cccc(C23N=C(Nc4nc5ccccc5[nH]4)NC2(c2ccccc2)NC(Nc2nc4ccccc4[nH]2)=N3)c1` (stereo not drawn), the growth inhibition in assay [1] was 88% (active); in assay [4], 85% (active). The inhibition in assay [2] and in assay [3] was -3% in each case. Also, the outcome in assay [5], in assay [6], in assay [7] and in assay [8] was inactive.

In the case of `O=C(Nc1ccc2c(c1)CCC2)c1ccc(N2CCN(c3ccncc3)CC2)cc1`, the growth inhibition in assay [1] is 75% (active); in assay [4] it was 101% (active). Further, the inhibition was 72% (active) in assay [2] and 4% in assay [3]. Also, the outcome in assay [5], in assay [6], in assay [7] and in assay [8] was inactive.

Take `COc1cc2nc(Cl)nc(Nc3ccncc3)c2cc1OC`: the growth inhibition in assay [1] was 33%; in assay [4], 86% (active). Further, the values for the inhibition in assay [2] and in assay [3] were 11% and -2%, respectively. For the same compound, the outcome in assay [5], in assay [6], in assay [7] and in assay [8] was inactive.

In the case of `Cc1cc(NCCC(=O)Nc2ccccc2)nc(NCCc2ccccc2)n1`, the growth inhibition is 8% in assay [1] and 99% (active) in assay [4]. The inhibition was -8% in assay [2] and -3% in assay [3]. The result in assay [5], in assay [6], in assay [7] and in assay [8] was inactive.

As for `COc1ccc(Cl)cc1-c1nc(C(=O)NCCN2CCCCC2)c(C(C)C)s1`, the growth inhibition in assay [1] was 37%; in assay [4], 100% (active). Also, the figures for the inhibition in assay [2] and in assay [3] were 14% and -3%, respectively. The result in assay [5], in assay [6], in assay [7] and in assay [8] was inactive.

`Oc1c(Cl)cc(Nc2nccc(Nc3ccc(Oc4ccccc4)cc3)n2)cc1Cl`: the growth inhibition in assay [1] is 26%; in assay [4], 99% (active). In addition, the inhibition in assay [2] was 8%; in assay [3], -5%. In addition, the outcome in assay [5], in assay [6], in assay [7] and in assay [8] was inactive.

With `CCN(CC)CCCC(C)N=C(Nc1ccc(C#N)cc1O)Nc1ccccc1Br` (stereo not drawn), the values for the growth inhibition in assay [1] and in assay [4] were -2% and 89% (active), respectively. The inhibition in assay [2] is 4%; in assay [3] it was 2%. The result in assay [5], in assay [6], in assay [7] and in assay [8] was inactive.

Consider `COc1ccc2nccc(NC(=O)CNCc3ccc(-c4ccccc4)cc3)c2c1`, for which the growth inhibition in assay [1] is 35%; in assay [4] it was 101% (active). The inhibition is 11% in assay [2] and -4% in assay [3]. In addition, the result in assay [5], in assay [6], in assay [7] and in assay [8] was inactive.

On to `O=C(NCCc1cccc(Cl)c1Cl)c1cnc(N2CCN(c3ccncc3)CC2)c(Cl)c1`, for which the growth inhibition in assay [1] was 99% (active); in assay [4], 100% (active). For the same compound, the inhibition in assay [2] was 47%; in assay [3], 0%. The result in assay [5], in assay [6], in assay [7] and in assay [8] was inactive.

Consider `COc1cc(CNC[C@@H](O)[C@H](Cc2ccccc2)NC(=O)c2cc(C3CCCC3)cc(N3CCCCS3(=O)=O)c2)cc(OC)c1`, for which the values for the growth inhibition in assay [1] and in assay [4] were 96% (active) and 98% (active), respectively. The inhibition was 16% in assay [2] and 4% in assay [3]. The result in assay [5], in assay [6], in assay [7] and in assay [8] was inactive.

Turning to `CCN(CC)CCN(Cc1ccc(-c2ccc(C(F)(F)F)cc2)cc1)C(=O)Cn1c(CCc2ccc(F)cc2)nc(=O)c2sccc21`, the figures for the growth inhibition in assay [1] and in assay [4] were 90% (active) and 99% (active), respectively. The inhibition in assay [2] was 100% (active); in assay [3] it was -3%. Besides, the outcome in assay [5], in assay [6], in assay [7] and in assay [8] was inactive.

For `Cc1cc2c(NC(=O)NC3CCN(CCc4ccccc4Cl)CC3)cccc2cn1`, the results for the growth inhibition in assay [1] and in assay [4] were 46% and 102% (active), respectively. The inhibition in assay [2] is 13%; in assay [3] it was 0%. In addition, the result in assay [5], in assay [6], in assay [7] and in assay [8] was inactive.

For the compound `COc1ccc(C2CCN(CCCCNC(=O)c3ccc(NC(=O)c4ccc(Cl)cc4)cc3)CC2)c(C)c1`, the results for the growth inhibition in assay [1] and in assay [4] were 35% and 98% (active), respectively. The inhibition is 22% in assay [2] and 2% in assay [3]. Further, the outcome in assay [5], in assay [6], in assay [7] and in assay [8] was inactive.

As for `O=C(Nc1nc(-c2ccccn2)cs1)c1ccc(Br)s1`, the results for the growth inhibition in assay [1] and in assay [4] were 84% (active) and 96% (active), respectively. The inhibition in assay [2] was 40%; in assay [3] it was 7%. Moreover, the outcome in assay [5], in assay [6], in assay [7] and in assay [8] was inactive.

As for `Cc1nc2nc(N)nc(N)c2c(C)c1Cc1ccccc1Br`, the growth inhibition is 2% in assay [1] and 92% (active) in assay [4]. Besides, the inhibition in assay [2] is 65% (active); in assay [3] it was 1%. Moreover, the outcome in assay [5], in assay [6], in assay [7] and in assay [8] was inactive.

For the compound `CC1CCC2(CC1)N=C(N)N=C(N)N2OCCCCCCCCO` (stereo not drawn), the growth inhibition was 87% (active) in assay [1] and 96% (active) in assay [4]. In addition, the inhibition in assay [2] is 2%; in assay [3] it was -4%. Further, the result in assay [5], in assay [6], in assay [7] and in assay [8] was inactive.

On to `N#Cc1ccc2c(c1)CCN(CCC1CCC(NC(=O)/C=C/c3cccc4ccccc34)CC1)CC2` (stereo not drawn), for which the values for the growth inhibition in assay [1] and in assay [4] were 12% and 96% (active), respectively. The inhibition in assay [2] is 16%; in assay [3], -6%. Also, the outcome in assay [5], in assay [6], in assay [7] and in assay [8] was inactive.

Turning to `CCc1c(C)nc(-n2nc(C)cc2NC(=O)CCc2ccccc2)[nH]c1=O`, the growth inhibition in assay [1] and in assay [4] was 97% (active) each time. Besides, the inhibition is 48% in assay [2] and -1% in assay [3]. Also, the outcome in assay [5], in assay [6], in assay [7] and in assay [8] was inactive.
